PubChem BioAssay AID868 (SRMLSC, 2007)
Screen size: about 190,000 compounds; about 3,500 (1.8%) were called active. This is one part of a sample in which actives are shown more often than they occur.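 The calls were made as follows: active = inhibition above a set limit, 3 SD over mean compound inhibition (cut at about 8.4% in these data); inactive = the rest.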

Test: RAM signaling blockers in budding yeast – dse1pr::URA3 reporter, 5-FOA selection, primary screen (AID 868);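 also: 0% = DMSO-only wells with no growth and 100% = 10 µM 1-NA-PP1 full growth; inhibition rescues growth on 5-FOA so higher OD means more RAM inhibition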
Details: S. cerevisiae dse1pr::URA3 reporter, 5-FOA growth OD615, 2 d; at 50 µM; hits give high values; analog-sensitive cbk1-as2 kinase mutant strain

SMILES	inhibition
Cc1ccc(OC(=O)c2ccccc2C(=O)OCC(F)(F)C(F)F)cc1	8.9% (active)
COc1ccc(OC)c(-n2c(=S)[nH]c3cc(C(=O)N4CCCCC4)ccc3c2=O)c1	8.46% (active)
O=C(c1ccc(Cl)cc1)c1cnc(Nc2ccccc2)s1	3.49% (inactive)
O=C(O)C1CC=C(Cl)CC1C(=O)NCc1ccccc1 (stereo not drawn)	1.08% (inactive)
COc1ccc(NS(=O)(=O)c2ccc(NC(=S)NC(=O)CC(C)C)cc2)cc1	9.99% (active)
CC(Sc1nnnn1C)C(=O)NC(=O)NC1CCCCC1 (stereo not drawn)	0.61% (inactive)
CCc1c(C)sc(NC(=O)c2ccc(Br)o2)c1C(=O)OC	9.13% (active)
COCc1c(C(=O)OCc2c(C)noc2C)oc2ccccc12	0.88% (inactive)
Cc1ccc(N=Cc2c(O)cc(C)oc2=O)c(C)c1	0.38% (inactive)
CSc1nc2c(c(=O)[nH]1)C(c1cccc(Cl)c1Cl)CC(=O)N2 (stereo not drawn)	5.93% (inactive)
COc1cc(OC)cc(C(=O)Nc2ccc(S(=O)(=O)Nc3cc(C)on3)cc2)c1	3.99% (inactive)
CC(=O)Nc1ccc(S(=O)(=O)Nc2ccc(-c3ccc4nnc(C)n4n3)cc2)cc1	1.24% (inactive)
Cn1c(=O)n(Cc2ccco2)c(=N)c2c3c(sc21)CCCC3	1.37% (inactive)
CC(=O)Nc1ccc(SCC(=O)Nc2ccccc2Oc2ccccc2)cc1	1.01% (inactive)
Cc1ccc(OC(=O)c2cc3ccccc3o2)cc1	0.41% (inactive)
Cc1[nH][nH]c(=O)c1N=Nc1ccccc1	2.99% (inactive)
CCN(CC)c1nc(-c2ccccc2)cc(C(F)(F)F)c1C#N	10.8% (active)
CN(CC(=O)Nc1ccc(S(=O)(=O)N2CCCC2)cc1)Cc1ccc(Cl)c(Cl)c1	-0.13% (inactive)
O=C(COC(=O)/C=C/c1cn(-c2ccccc2)nc1-c1cccnc1)Nc1ccc(Cl)cc1Cl	2.97% (inactive)
COc1cccc(CN2CCNC(=O)C2CC(=O)N(C)CCc2ccccn2)c1 (stereo not drawn)	0.39% (inactive)
COc1ccc(N2CCN(C(=O)/C(C#N)=C/c3ccccc3)CC2)cc1	8.69% (active)
C=CCOC(=O)C1=C(C)NC(SCC(=O)OCC)=C(C#N)C1c1ccc(C)cc1 (stereo not drawn)	17.7% (active)
COc1ccc(/C(C)=N/NC(=O)CCC(=O)Nc2ccc(Cl)cc2Cl)c(OC)c1	0.4% (inactive)
Cc1ccc(S(=O)(=O)NC(C(=O)N2CCOCCOCCOCCOCC2)c2ccccc2)cc1 (stereo not drawn)	2% (inactive)

SMILES	inhibition
CCOc1cc(/C=N/O)ccc1OCc1ccccc1F	0.13% (inactive)
O=c1oc(/C=C/c2ccccc2)nc2ccccc12	1.38% (inactive)
CCN(CC)CC1(O)CCN(C(=O)c2ccc(Cl)c(Cl)c2)CC1	1.77% (inactive)
OCC(CO)(CO)NCc1ccc(-c2ccccc2)cc1	1.38% (inactive)
O=C(Nc1nnc(SCc2ccc(Cl)cc2Cl)s1)C1COc2ccccc2O1 (stereo not drawn)	4.44% (inactive)
N/C(=N/O)c1cccn1Cc1ccccc1[N+](=O)[O-]	0.13% (inactive)
COc1ccc(-c2[nH]ncc2CN(C)Cc2cc(C)[nH]n2)c(F)c1	0.37% (inactive)
CC(=O)c1ccc(N2CCN(C(=O)c3ccc4nc[nH]c4c3)CC2)cc1	2.3% (inactive)
CC(=O)Nc1ccc(NC(=O)CSCc2cnn(-c3ccccc3)c2-n2cccc2)cc1	0.44% (inactive)
Oc1c(Cl)cc(Cl)c(Cl)c1Cc1c(O)c(Cl)cc(Cl)c1Cl	12% (active)
Cc1ccn(CC(=O)N2N=C(C(F)F)CC2(O)C(F)F)n1 (stereo not drawn)	0.78% (inactive)
Cn1c(=O)c2c(ncn2CCc2ccccc2)n(C)c1=O	0.37% (inactive)
Cc1cccc(NC(=S)N2CCCC(c3nc4ccccc4[nH]3)C2)c1 (stereo not drawn)	1.53% (inactive)
COc1cc(/C=C2/C(=O)ON=C2C)ccc1OCc1cccc(F)c1	1.59% (inactive)
CCN(CC(=O)NC(=O)NCc1ccccc1)Cc1nc2ccccc2c(=O)[nH]1	0.8% (inactive)
COC(=O)Cn1c(=NC(=O)c2cc(OC)c(OC)c(OC)c2)sc2cc(OC)ccc21	5.03% (inactive)
C=CCn1c(N)c(S(=O)(=O)c2cccs2)c2nc3ccccc3nc21	1.69% (inactive)
C/C(=N\NC(=O)c1cccnc1)c1ccc(-n2ccnc2)cc1	2.36% (inactive)
Cc1ccc(-c2nn(-c3ccccc3)cc2/C=C/C(=O)Nc2cccc(S(N)(=O)=O)c2)cc1	4.87% (inactive)
CCCCOc1ccc(C(=O)NCc2ccco2)cc1	0.66% (inactive)
O=C(c1cccc2ccccc12)N1CCN(c2ccccc2F)CC1	-0.35% (inactive)
N/C(=N\OC(=O)COc1ccc([N+](=O)[O-])cc1)c1ccc(Br)cc1	2.29% (inactive)
CCOc1ccccc1NC(=O)CCc1ccc(C)o1	1.75% (inactive)
Fc1cccc2ncnc(OCc3ccccc3)c12	3.63% (inactive)

SMILES	inhibition
CCN(CC)S(=O)(=O)c1ccc(N(C)CCc2ccc(OC)c(OC)c2)nc1	1.33% (inactive)
NC(=O)CCC(NS(=O)(=O)c1ccc(Cl)cc1)C(=O)NCc1ccccc1Cl (stereo not drawn)	2.16% (inactive)
CC(C)Nc1nnc(SCC(=O)c2c[nH]c3ccccc23)s1	0.26% (inactive)
CCC1CCCCN1CCCNC(=O)c1cc2c(Cl)nc3ccccc3c2s1 (stereo not drawn)	1.99% (inactive)
CCc1c(C)nc2c(OC)cccc2c1Cl	0.88% (inactive)
C/C(CCC(=O)OC[C@H]1O[C@H](C#Cc2ccccc2)C=C[C@@H]1Oc1ccc(C)cc1)=N\OC[C@@H](O)[C@H]1O[C@@H]2OC(C)(C)O[C@@H]2[C@H]1O	11.1% (active)
CCOC(=O)/C(C#N)=C/c1ccc(N2CCN(Cc3ccccc3)CC2)cc1	-1.52% (inactive)
CC1CCCC(C)N1/N=C/c1ccccc1OC(F)F (stereo not drawn)	-0.37% (inactive)
COc1ccc(C(=O)CSc2nc(C)cc(C)n2)cc1[N+](=O)[O-]	4.17% (inactive)
CSCc1ccc(C(=O)Nc2cc(C)cc(C)c2)cc1	10.7% (active)
Cc1cc2c(c(=O)n1Cc1ccco1)C(c1ccccc1)C(C#N)=C(N)O2 (stereo not drawn)	2.82% (inactive)
O=C(c1ccc(Cl)c([N+](=O)[O-])c1)N1CCN(c2ccccc2)CC1	-1.05% (inactive)
COc1ccc(Cl)cc1NC(=O)NC(C)C(C)(C)C (stereo not drawn)	12.8% (active)
O=c1c(-c2ccccc2)cnc2n1CCS2	0.49% (inactive)
CC(=O)c1cc(-c2ccccc2)n(CC(=O)NC2CCCCC2)c1C	1.07% (inactive)
COc1ccccc1NC(=O)CN1CCN(S(=O)(=O)c2ccc(Br)cc2)CC1	0.23% (inactive)
COC(=O)Cc1csc(Nc2c(C)n(C)n(-c3ccccc3)c2=O)n1	1.09% (inactive)
CN1CCN(C(=O)CCc2ncc(C(F)(F)F)cc2Cl)CC1	-0.55% (inactive)
Fc1ccc(CSc2nnc(-c3cc4c(s3)-c3ccccc3CC4)o2)cc1	22.2% (active)
CCOC(=O)Cc1ncccc1C(=O)Nc1ccc(OC(F)(F)F)cc1	-0.27% (inactive)
Cn1c(=O)c2c(ncn2CC(=O)N/N=C/c2cn[nH]c2-c2ccc(F)cc2)n(C)c1=O	1.49% (inactive)
COCCN(C(=O)c1ccco1)c1nnc(-c2ccc(OC)cc2)s1	4.86% (inactive)
CCNC(=S)N(CCc1c(C)[nH]c2ccc(C)cc12)Cc1ccco1	9.53% (active)
O=C(O)/C=C/c1cn(Cc2ccccc2)nc1-c1cccs1	4% (inactive)

SMILES	inhibition
CCOC(=O)c1c(NC(=O)c2ccc(Br)o2)sc2c1CCCC2	3.28% (inactive)
Cc1ccc(C(C[N+](=O)[O-])c2c(C)cc3ccccn23)cc1 (stereo not drawn)	5.1% (inactive)
Cn1nc(C(F)(F)F)c(C(=O)Nc2cccc(C(F)(F)F)c2)c1SCc1ccc(Cl)cc1	7% (inactive)
Cc1cccc(-n2c(SCC(=O)Nc3cccc(S(=O)(=O)NC4=NCCCCC4)c3)nc3ccccc3c2=O)c1C	11.7% (active)
COc1ccccc1Nc1ncnc2c1oc1ccccc12	5% (inactive)
Cc1nn(-c2ccccn2)c2c1C(c1ccncc1)C1=C(CC(C)(C)CC1=O)N2 (stereo not drawn)	-0.66% (inactive)
CCC1C/C(=C/c2cccs2)C(=O)/C(=C/c2cccs2)C1 (stereo not drawn)	14.8% (active)
COc1ccc(-c2nnc(SC(=O)N3c4ccccc4Sc4ccccc43)o2)cc1	8.49% (active)
CCOC(=O)c1sc2nc(C)nc(SCC(N)=O)c2c1C	1.57% (inactive)
COc1ccc(CC(=O)NC(C)CCc2ccccc2)cc1 (stereo not drawn)	0.14% (inactive)
Cc1c(Nc2cc(N3CCCC(C)C3)c3nonc3c2[N+](=O)[O-])c(=O)n(-c2ccccc2)n1C (stereo not drawn)	8.7% (active)
Cc1n[nH]c(=O)n1-c1ccc(C(C)C)cc1	0.86% (inactive)
O=C(CSc1nc2ccccc2o1)N1c2ccccc2Sc2ccc(Cl)cc21	3.58% (inactive)
CCn1c(COc2ccccc2)nnc1SCC(=O)NCc1ccco1	0.66% (inactive)
Clc1ccc(CSc2nnc(/C=C/c3ccccc3)o2)c(Cl)c1	9.57% (active)
COc1ccc(C(=O)NC(=S)Nc2ccc(N3CCCC3)cc2)cc1OC	12.4% (active)
CCc1nnc(NC(=O)c2cccs2)s1	1.49% (inactive)
CC1CC(C)(C)NC(=S)N1CCC(=O)N1CCN(Cc2ccccc2)CC1 (stereo not drawn)	-0.49% (inactive)
O=C(CCC(=O)OCC(F)(F)C(F)F)NCc1ccccc1	-0.39% (inactive)
Cc1ccc(OCCCn2c(=O)oc3ccccc32)cc1	0.62% (inactive)
CC(/C=N/NC(=O)c1cc(-c2ccc3ccccc3c2)n[nH]1)=C\c1ccco1	2.36% (inactive)
